Structures are written as SMILES. About 83,000 compounds went through this panel and 20% of them were active in at least one assay; those are over-represented in the sample as a whole.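 Compound tested at a single concentration for 48 hours in 96-well plates; a percent growth value below 10 was scored as active.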 Active and inactive are the calls of the source.

The assay has as its system UACC-257 melanoma. In words: NCI-60 one-dose screen, 48 h (100 = growth as untreated, 0 = no growth, -100 = all killed). The conditions noted are these: 10 µM unless noted.
Regarding `NCCNc1nc2ccccc2c2c(=O)c3cc(F)cc(Cl)c3sc12`, the growth was 103% (inactive).
With `C=C1C(=O)O[C@H]2[C@H]1CC/C(COC(=O)/C=C\C(=O)O)=C\CC[C@@]1(C)O[C@@H]21`, the growth was 99.8% (inactive).
The same measure for `COc1ccccc1C(=O)/C=C/c1ccccc1`: 92.6% (inactive).
For `Cn1cc([C@@H]2Nc3ccc4[nH]ncc4c3[C@H]3[C@H]4CCC(C4)[C@H]32)c(C(F)(F)F)n1` the value was 50.1% (inactive); for `N#Cc1c(N)nc2c(c1N)C(c1ccc(F)cc1)c1ccc(N)cc1O2` (centres undefined), 102% (inactive).
The same measure for `O=C(CN1C=NC2C(N3CCOCC3)=NC=NC21)c1ccc(Br)cc1` (centres undefined): 105% (inactive); for `CCCCN1CCN(c2ccc3nc(-c4ccc5nc(-c6ccc(OCC)cc6)[nH]c5c4)[nH]c3c2)CC1`: 68.2% (inactive).
As to `CCN(CCO)CCNc1ccc(C)c2sc3cc(Cl)ccc3c(=O)c12`, the growth was -49.8% (active).
The same measure for `Cc1nn(-c2nc3ccccc3[nH]2)c2c1C(c1ccc(OCC(N)=O)cc1)CC(=O)N2` (centres undefined): 110% (inactive).
For `COC(=O)/C(CCC=C(C)C)=C1\[C@@H](OC(C)=O)C[C@@]2(C)[C@H]1C[C@@H](O)[C@H]1[C@@]3(C)CC[C@H](NCCO)[C@@H](C)[C@@H]3CC[C@@]12C` the value was 107% (inactive); for `CCCc1c(C)c2sc(=O)[nH]c2[nH]c1=O`, 103% (inactive); for `O=C(/C=C/c1ccc(Cl)cc1)c1ccc(Nc2nc(NCCO)nc(Nc3ccc(Cl)cc3)n2)cc1`, 95.8% (inactive).
For `COc1cccc2c(=O)c3c(sc12)c(NCCCNCCO)nc1ccccc13` the value was 84.5% (inactive).
`CCCCc1ccc(NS(=O)(=O)c2cc3c4c(c2)CCN4C(=O)CC3)cc1`: the growth is 16.3% (inactive).
For `O=C1/C(=C/c2ccc(O)cc2)COc2ccc(O)cc21` the value was 104% (inactive).
The same measure for `Cc1cc(Nc2ccc(OCc3ccccc3)cc2)nc2cc(O)ccc12`: 43.7% (inactive); for `O=C(c1nc2ccccc2[nH]1)C1[C@@H](c2cccc(O)c2)C2CC3CCCCC3N2[C@@]12C(=O)Nc1cc(Cl)ccc12` (some centres undefined): 48.9% (inactive); for `O=c1oc2ccc(Br)cc2c(=O)n1-c1ccc(Br)cc1F`: -15.1% (active).
For `O=C(/C=C/c1ccc(C(F)(F)F)cc1)c1ccc(Nc2nc(NCCO)nc(N3CCOCC3)n2)cc1` the value was 98.9% (inactive); for `C#CCn1cc(C=C2C(=O)N(C)C(=O)N(C)C2=O)c2cc(Cl)ccc21`, 112% (inactive); for `COc1ccc(/C=C2/SC(=O)N(CC(=O)N3CCN(c4cc5c(cc4F)c(=O)c(C(=O)O)cn5C4CC4)CC3)C2=O)cc1`, 91.9% (inactive).
Take `CCOC(=O)C1=C(C)N=c2s/c(=C\c3ccccc3O)c(=O)n2C1c1ccc(OC)c2ccccc12` (centres undefined): the growth was -85.8% (active).
For `Nc1ccc(-c2ccc(-c3ccccc3N)c3[nH]c4ccccc4c23)cc1` the value was 33.2% (inactive).
Take `CCOC(=O)c1c2c(n3cccc(Cl)c13)C(=O)c1ncccc1C2=O`: the growth is 60.8% (inactive).
For the compound `O=C(Nc1ccc(C23CC4CC(CC(c5ccccc5)(C4)C2)C3)cc1)c1cccs1`, the growth was 75.4% (inactive).
In the case of `Cc1ccc2sc3c(NCCCNCCO)nc4ccccc4c3c(=O)c2c1`, the growth is 72.7% (inactive).
The same measure for `COc1ccccc1N1CCN(C(CNS(=O)(=O)c2ccc(Cl)cc2)c2cccnc2)CC1` (centres undefined): 120% (inactive); for `CCn1c(-c2nonc2Nc2ccc(OC)cc2)nc2ccccc21`: 104% (inactive); for `O=C(Nc1ccc(N2CCNCC2)cn1)c1[nH]ncc1Nc1ncnc2sc3c(c12)CCC3`: 67.8% (inactive).
The same measure for `O=C(/C=C/c1cccc(Cl)c1)OCc1ccc2cc1OCC#C/C=C\C#CCO2`: 88.8% (inactive); for `C[n+]1c2ccccc2nc2ccc(NCCO)cc21`: 99.2% (inactive).
Take `Nc1nc2c(ncn2[C@@H]2O[C@H](CS)[C@@H](O)[C@H]2O)c(=O)[nH]1`: the growth was 94.7% (inactive).
For `Cn1c(C(=O)c2cccc3ccccc23)nc2ccccc21`, the growth is -7.56% (active).
The same measure for `CC/C(=C(\CC)c1ccc(OCC[N+](C)(C)C)cc1)c1ccc(OC)cc1`: 39% (inactive); for `O=C(Nc1ccc(F)cc1F)c1cc(I)ccc1O`: -9.13% (active); for `CC(C)Cn1c2c(c(=S)[nH]c1=O)CCC2`: 109% (inactive).
The same measure for `CNCCNc1nc2ccccc2c2c(=O)c3cccc(C)c3sc12`: 82% (inactive).
As for `COC(=O)c1c2c(c(C)[n+]([O-])c1C)C(=O)C(NCc1ccc(F)c(F)c1)=CC2=O`, the growth was -30% (active).
For `O=C(Cn1cc(COc2ncnc3c2cnn3-c2ccccc2)nn1)Nc1ccccn1` the value was 98.4% (inactive).

(Values after PubChem BioAssay (NCI).)
